An excerpt weighted towards active compounds, which were near 3.5% of everything screened.
MITF primary: MITF inhibitors, primary screen, biochemical, AlphaScreen, human; Microphthalmia-associated transcription factor (Homo sapiens), O75030; AlphaScreen MITF homodimerization, bead proximity signal; inhibition, % at 2.6 µM; 650,000 compounds, 0.91% hits; in the data active = inhibition above about 50%;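 also: 0% = vehicle wells with protein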
FBW7 activator: FBW7 E3 ligase activators, primary screen, biochemical, AlphaScreen, human. F-box/WD repeat-containing protein 7 (Homo sapiens), Q969H0. normalized activity (activation), % at 26.1 µM. 650,000 compounds, 0.13% hits. AlphaScreen FBW7–phospho-cyclin E peptide binding, activator screen; in the data active = normalized activity above about 1.9%;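 also: purified mutant Fbw7 with reduced substrate affinity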
GPR151 activ: activators of human GPR151, primary screen, cell-based, PathHunter beta-arrestin, luminescence; 650,000 compounds, 1% hits; activation, % at 11.2 µM; PathHunter beta-arrestin GPR151 cells; AID 1508602, 2020; in the data active = activation above about 4.9%;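 also: 0% = median of compound wells and 100% = cells with positive control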
Target sequence (Q8TDV0 whole entry, looked up): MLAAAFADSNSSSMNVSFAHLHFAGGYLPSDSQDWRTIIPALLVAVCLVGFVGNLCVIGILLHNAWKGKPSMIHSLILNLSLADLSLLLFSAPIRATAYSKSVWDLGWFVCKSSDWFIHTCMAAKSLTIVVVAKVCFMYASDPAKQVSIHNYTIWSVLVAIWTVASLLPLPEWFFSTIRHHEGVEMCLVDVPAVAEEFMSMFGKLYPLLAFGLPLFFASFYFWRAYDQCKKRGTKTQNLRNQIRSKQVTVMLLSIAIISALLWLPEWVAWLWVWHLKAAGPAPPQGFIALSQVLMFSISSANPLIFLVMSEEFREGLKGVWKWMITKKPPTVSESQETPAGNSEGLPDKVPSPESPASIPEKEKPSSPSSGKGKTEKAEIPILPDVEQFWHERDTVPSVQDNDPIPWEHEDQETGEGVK
TEAD-YAP block: TEAD-YAP interaction inhibition, primary screen, TEAD-YAP interaction inhibitor project, luminescence, HEK-TIYL cells. TEAD-Gal4/YAP UAS-luciferase luminescence. inhibition, % at 9.12 µM. 640,000 compounds, 1.4% hits. AID 1259422, 2018; in the data active = inhibition above about 32%;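 also: 0% = median of test compound wells and 100% = reference inhibitor wells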
* hit, by the source's call.

What do the screens show for `CCOc1ccc(NC(=O)C2CC(=O)N(CC)C(=Nc3ccc(C)c(C)c3)S2)cc1` (configuration not stated)?
MITF primary: -3.1; FBW7 activator: 0.0; GPR151 activ: 0.4; TEAD-YAP block: 11.5

What do the screens show for `O=C(c1ccc(Nc2nccc(-c3cncc(N4CCOCC4)c3)n2)cc1)N1CCOCC1`?
MITF primary: 0.5; FBW7 activator: -0.1; GPR151 activ: 1.1; TEAD-YAP block: 51.5*

What do the screens show for `Cc1ccn2cc(-c3ccc(I)cc3)nc2c1`?
MITF primary: 5.5; FBW7 activator: 0.4; GPR151 activ: -5.1; TEAD-YAP block: 78.9*

What do the screens show for `O=C(Nc1ccccc1C(=O)NCc1ccccc1)c1ccc(CN2CCOCC2)cc1`?
MITF primary: -6.7; FBW7 activator: 0.0; GPR151 activ: -0.6; TEAD-YAP block: 51.6*

What do the screens show for `O=C(Nc1cc([N+](=O)[O-])ccc1F)c1ccc(Br)cc1`?
MITF primary: -8.7; FBW7 activator: -0.1; GPR151 activ: 2.7; TEAD-YAP block: 39.1*

Results for CC(Oc1ccccc1)C(=O)Nc1ncc(Cc2ccccc2)s1 (configuration not stated) ?
MITF primary: -0.3; FBW7 activator: 0.1; GPR151 activ: -0.8; TEAD-YAP block: 42.4*

Results for CNC(=O)c1c(NC(=O)c2cccc(C)c2)sc2c1CCC2 ?
MITF primary: 17.4; FBW7 activator: 1.0; GPR151 activ: 0.2; TEAD-YAP block: -31.7

How did O=C(Nc1cc(-c2ccccc2Oc2ccccc2F)ccn1)C1CCOC1 (configuration not stated) do in these assays?
MITF primary: 1.4; FBW7 activator: 0.1; GPR151 activ: 0.2; TEAD-YAP block: 37.5*

Results for CCN1CCN(C(=O)c2c(Cl)cccc2Cl)CC1 ?
MITF primary: -9.0; FBW7 activator: -0.2; GPR151 activ: 1.6; TEAD-YAP block: -1.7

What do the screens show for `COC(=O)C1=C(C)NC2=C(C(=O)CC(c3ccc(OC)cc3)C2)C1c1cccc(O)c1` (configuration not stated)?
MITF primary: 5.6; FBW7 activator: -0.1; GPR151 activ: 0.2; TEAD-YAP block: 4.6

Results for Cc1nn(-c2ccccc2)c(C)c1N1C(=O)c2cccc3cc([N+](=O)[O-])cc(c23)C1=O ?
MITF primary: 12.7; FBW7 activator: 0.0; GPR151 activ: 0.3; TEAD-YAP block: 2.8

What do the screens show for `O=C1N/C(=N\N=C/c2ccc3c(c2)OCO3)S/C1=C/c1ccc(O)cc1`?
MITF primary: -4.9; FBW7 activator: 0.9; GPR151 activ: -0.4; TEAD-YAP block: 48.5*

Results for CCOC(=O)CSc1nnc(CNC(=O)c2ccc(OC)cc2)n1CC ?
MITF primary: 15.5; FBW7 activator: 0.0; GPR151 activ: 0.3; TEAD-YAP block: 4.7

How did O=c1c(Nc2ccccc2)c(-c2ccc(Cl)cc2)c1=O do in these assays?
MITF primary: 8.6; FBW7 activator: 0.0; GPR151 activ: -0.8; TEAD-YAP block: 47.1*

Results for COc1ccccc1N1C(=O)NC(=O)/C(=C\c2ccco2)C1=O ?
MITF primary: 62.4*; FBW7 activator: -0.6; GPR151 activ: -0.4; TEAD-YAP block: 0.4

What do the screens show for `O=C(NCCCN1CCc2ccccc2C1)Nc1ccc(Br)cc1`?
MITF primary: -9.7; FBW7 activator: 3.1*; GPR151 activ: -0.5; TEAD-YAP block: -14.6

What do the screens show for `c1cnc2ccc(Nc3nc(Nc4ccc(N5CCOCC5)cc4)c4ncn(-c5ccsc5)c4n3)cc2c1`?
MITF primary: -0.6; FBW7 activator: -0.1; GPR151 activ: -1.7; TEAD-YAP block: 37.8*

Results for O=C(Nc1ccc(Cl)cc1)c1c(Cl)nsc1Cl ?
MITF primary: -21.7; FBW7 activator: 0.2; GPR151 activ: 0.9; TEAD-YAP block: 76.2*

How did CCN1/C(=C/c2cccc[n+]2C)Sc2ccc(OC)cc21 do in these assays?
MITF primary: 1.6; FBW7 activator: 0.0; GPR151 activ: 0.2; TEAD-YAP block: 84.3*

How did Cc1cccc(C)c1NC(=O)C(=O)NCCc1ccccc1 do in these assays?
MITF primary: -7.0; FBW7 activator: -0.3; GPR151 activ: -0.3; TEAD-YAP block: -1.3

What do the screens show for `CC(=O)c1ccc(NC(=O)CSc2ncnc3c2cnn3-c2ccc(F)cc2)cc1`?
MITF primary: -15.4; FBW7 activator: -0.1; GPR151 activ: 1.4; TEAD-YAP block: 2.0

What do the screens show for `Cc1nc(C)n(-c2ccc(Nc3nccc(-c4cc(F)cc(-c5cn[nH]c5)c4)n3)cc2)n1`?
MITF primary: 6.6; FBW7 activator: -0.2; GPR151 activ: 0.6; TEAD-YAP block: -3.6

How did Clc1ccc2nc(C3CCN(Cc4nnnn4C4CCCC4)CC3)[nH]c2c1 do in these assays?
MITF primary: 3.0; FBW7 activator: 0.1; GPR151 activ: -1.0; TEAD-YAP block: 36.6*

How did NC(=O)c1ccc(-c2nc(NCc3cccnc3)c3ncn(-c4ccsc4)c3n2)cc1 do in these assays?
MITF primary: -0.8; FBW7 activator: 0.0; GPR151 activ: -0.4; TEAD-YAP block: 50.7*

How did O=C(CSc1nc2ccsc2c(=O)n1CCc1ccc(Cl)cc1)N1CCCC1 do in these assays?
MITF primary: -3.4; FBW7 activator: 0.0; GPR151 activ: -0.3; TEAD-YAP block: 5.9

Results for O=C(COc1ccccc1F)Nc1nccs1 ?
MITF primary: 5.9; FBW7 activator: -0.1; GPR151 activ: -8.1; TEAD-YAP block: -1.4

What do the screens show for `COc1ccc(C2CC(=O)C3=C(C2)NC(C)=C(C(=O)OC2CCCC2)C3c2cccc([N+](=O)[O-])c2)cc1OC` (configuration not stated)?
MITF primary: 14.2; FBW7 activator: 0.1; GPR151 activ: 0.7; TEAD-YAP block: 41.9*

Results for COc1ccc(C(=O)Nc2cccc3ccccc23)cc1OC ?
MITF primary: 1.0; FBW7 activator: 0.1; GPR151 activ: 0.8; TEAD-YAP block: -2.8

Results for O=C(N1CCOCC1)N1CCCC(c2ncncc2-c2ccncc2)C1 (configuration not stated) ?
MITF primary: 16.5; FBW7 activator: 2.2*; GPR151 activ: -0.3; TEAD-YAP block: 10.7

How did COc1ccc(C2CC(c3c(O)cc(C)oc3=O)=Nc3ccccc3S2)cc1O (configuration not stated) do in these assays?
MITF primary: 6.9; FBW7 activator: -0.2; GPR151 activ: -2.1; TEAD-YAP block: 62.5*

Results for N#CC1=C(N)N(c2ncn[nH]2)C2=C(C(=O)CCC2)C1c1ccccc1C(F)(F)F (configuration not stated) ?
MITF primary: -6.1; FBW7 activator: 0.0; GPR151 activ: -0.4; TEAD-YAP block: 6.2

What do the screens show for `Cc1cc(OCC(=O)Nc2ccccn2)ccc1Cl`?
MITF primary: -4.2; FBW7 activator: 0.4; GPR151 activ: 3.1; TEAD-YAP block: 63.5*

Results for Cc1c(C(=O)O)c(O)cc2c1C(=O)c1c(O)c([C@H]3O[C@H](CO)[C@@H](O)[C@H](O)[C@H]3O)c(O)c(O)c1C2=O ?
MITF primary: 89.5*; FBW7 activator: -0.5; GPR151 activ: -1.5; TEAD-YAP block: 0.0
